Data reported in PubChem BioAssay (EPA / NIEHS).
Records with an inconclusive call do not appear. Activity calls are given as the source filed them. The calls were made as follows, unless noted: active = hit-call score of the fitted dose curve at least 0.9, where 1 is the maximum; inactive = score below 0.9.

Key:
[1] = biological target: Nucleoli Translocation, AR (gene 367) (UniProt P10275); experiment: UPITT_HCI_U2OS_AR_TIF2_Nucleoli_Antagonist: University of Pittsburgh U2OS Androgen Receptor-Transcriptional Intermediary Factor 2 (AR-TIF2) Antagonism High Content Imaging Assay for Nucleoli Translocation (AID 2283997; active = hit-call score of the fitted dose curve at least 0.9, where 1 is the maximum)
In short: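 Measured quantity was AR-RFP fluorescence localized to nucleoli in engineered U2OS cells also bearing TIF2-GFP, acquired on automated high-content imagers. Primary testing used 20 uM compound; actives were confirmed in triplicate wells.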

[2] = CCTE_Harrill_HTTr_Viability_MCF7: CCTE's 6-hour Cell Viability Assessment for the High-Throughput Transcriptomics (HTTr) Platform, in MCF-7 cells cultured in DMEM + 10% fetal bovine serum, Harrill Lab (AID 2284010)
In short: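 Cells were dosed with chemicals in an eight-point dilution series, imaged 6 hours later for propidium iodide uptake, and the endpoint was analyzed by bidirectional fitting against DMSO as negative control.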

[3] = CCTE_Harrill_HTTr_Apoptosis_MCF7: CCTE's 6-hour Apoptosis Assessment for the High-Throughput Transcriptomics (HTTr) Platform, in MCF-7 cells cultured in DMEM + 10% fetal bovine serum, Harrill Lab (AID 2284011)
In short: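 MCF-7 cells in DMEM + 10% FBS exposed 6 h to chemicals over an eight-point dilution series. Caspase-3/7 activation imaged by high-content CellEvent Green staining; fitted bidirectionally versus DMSO.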

[4] = CCTE_Harrill_HTTr_CellCount_MCF7: CCTE's Cell Proliferation Assessment for the High-Throughput Transcriptomics (HTTr) Platform, Harrill Lab (AID 2284012; active = hit-call score of the fitted dose curve at least 0.9, where 1 is the maximum;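 also: count of Hoechst-stained nuclei per well by high-content imaging in MCF-7 cells; cells exposed to compound for six hours; intended direction is loss of nuclei count meaning fewer cells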)
In short: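 Chemicals in eight-point dilution series are added to MCF-7 cells for six hours, nuclei are stained with Hoechst and imaged, and per-well nuclei counts are fitted in both directions relative to DMSO controls.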

[5] = biological target: Ratio of Nucleoli Translocation and Cytoplasm, AR (gene 367) (UniProt P10275); experiment: UPITT_HCI_U2OS_AR_TIF2_Nucleoli_Cytoplasm_Ratio_Agonist: University of Pittsburgh U2OS Androgen Receptor-Transcriptional Intermediary Factor 2 (AR-TIF2) Agonism High Content Imaging Assay for Ratio of Nucleoli Translocation and Cytoplasm (AID 2284000; active = hit-call score of the fitted dose curve at least 0.9, where 1 is the maximum;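 also: hits raise the red nucleolar to cytoplasm ratio above vehicle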)
In short: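 Read-out first: nucleolar-to-cytoplasm ratio of red (AR-RFP) signal, quantified by high-content imaging in U2OS cells co-expressing TIF2-GFP. Activity is scored as signal increase over DMSO. Single-point screening used 20 uM final (0.2% DMSO).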

[6] = biological target: Nucleoli Translocation, AR (gene 367) (UniProt P10275); experiment: UPITT_HCI_U2OS_AR_TIF2_Nucleoli_Agonist: University of Pittsburgh U2OS Androgen Receptor-Transcriptional Intermediary Factor 2 (AR-TIF2) Agonism High Content Imaging Assay for Nucleoli Translocation (AID 2283998; active = hit-call score of the fitted dose curve at least 0.9, where 1 is the maximum)
In short: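 U2OS cells expressing RFP-tagged human AR and GFP-tagged TIF2; red fluorescence in nucleoli quantified by high-content imaging. Primary screen at 20 uM final (0.2% DMSO); concentration-response 0.195–50 uM (0.5% DMSO), fitted upward versus DMSO.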

[7] = biological target: Ratio of Nucleoli Translocation and Cytoplasm, AR (gene 367) (UniProt P10275); experiment: UPITT_HCI_U2OS_AR_TIF2_Nucleoli_Cytoplasm_Ratio_Antagonist: University of Pittsburgh U2OS Androgen Receptor-Transcriptional Intermediary Factor 2 (AR-TIF2) Antagonism High Content Imaging Assay for Ratio of Nucleoli Translocation and Cytoplasm (AID 2283999; active = hit-call score of the fitted dose curve at least 0.9, where 1 is the maximum;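 also: antagonists lower the DHT-driven ratio of nucleolar to cytoplasmic red signal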)
In short: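 Human osteosarcoma U2OS line, AR fused to RFP, coactivator TIF2 fused to GFP. Cpds 20 uM final, 0.2% DMSO (screen); 0.195–50 uM final, 0.5% DMSO (CRC). Endpoint: nucleoli/cytoplasm red signal ratio, DHT as baseline, loss-of-signal antagonist mode.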

[8] = CCTE_Shafer_MEA_acute_spike_number: CCTE's Neural Acute Assay for Total Number of Spikes, Shafer Lab (AID 2284008);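 as to AC50: curve fitted for decrease in spike count so AC50 reflects inhibitors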
In short: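 Rat primary cortical neurons on 48-well MEA plates, DIV 13 or 15, at 37 C. 40 min baseline then 40 min with compound (0.03-40 uM); spikes detected at 8x rms noise, expressed as percent change from baseline.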

[9] = CCTE_Shafer_MEA_acute_firing_rate_mean: CCTE's Neural Acute Assay for Mean Firing Rate, Shafer Lab (AID 2284009);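 also: analyzed for loss of signal so actives lower firing rate relative to DMSO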
In short: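 Percent change in well-mean firing rate was derived from extracellular spikes detected at 8x rms noise (300-5000 Hz band-pass) before and after a 40-min compound exposure. Cultures were primary rat cortical neurons, tested at 0.03-40 uM.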

[10] = CCTE_Shafer_MEA_acute_burst_number: CCTE's Neural Acute Assay for Single-Electrode Bursts, Shafer Lab (AID 2284013)
In short: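 Spontaneous network activity of primary rat cortical neurons was recorded extracellularly on microelectrode arrays at 37 C, with 40-min periods before and during exposure to 0.03-40 uM compound on DIV 13 or 15.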

[11] = CCTE_Shafer_MEA_acute_burst_duration_mean: CCTE's Neural Acute Assay for Mean Burst Duration, Shafer Lab (AID 2284014);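 also: hits are decreases in mean burst duration relative to DMSO controls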
In short: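 Read-out is the per-well percent change in mean burst duration (first to last spike within a single-electrode burst) between 40-min recordings before and after compound. Cultures were primary rat cortical neurons on MEAs, dosed at 0.03-40 uM on DIV 13 or 15.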

[12] = CCTE_Shafer_MEA_acute_interburst_interval_mean: CCTE's Neural Acute Assay for Mean Interburst Interval, Shafer Lab (AID 2284016);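 also: percent change of mean interburst interval versus each well's own pre-dose baseline; curves fitted for decrease in interburst interval relative to DMSO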
In short: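 MEA recording of spontaneous network bursting in primary rat cortical cultures; mean interburst interval was compared before and after a 40-min compound exposure (0.03-40 uM) and expressed as percent change, relative to DMSO.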

[13] = CCTE_Shafer_MEA_acute_burst_percentage_mean: CCTE's Neural Acute Assay for Percentage of Spikes in a Burst, Shafer Lab (AID 2284017);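 as to AC50: curve fitted for loss of signal so potency reflects decreased burst percentage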
In short: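 Compounds were tested at 0.03-40 uM on primary rat cortical neuron networks grown over microelectrodes, with at least three wells per compound. Spontaneous firing was recorded for 40 min before and 40 min after dosing, and the change in burst percentage was computed per well.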

[14] = CCTE_Shafer_MEA_acute_burst_percentage_std: CCTE's Neural Acute Assay for Standard Deviation of Burst Percentage, Shafer Lab (AID 2284018);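 also: fitted in the negative direction so actives lower burst percentage SD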
In short: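 Value is percent change from baseline in the across-electrode SD of spikes-in-bursts percentage, wells with >/= 10 active electrodes. Acute 40-min exposure to 0.03-40 uM on DIV 13 or 15 rat cortical cultures, recorded at 37 C after 40-min baseline.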

[15] = CCTE_Shafer_MEA_acute_per_network_burst_spike_number_std: CCTE's Neural Acute Assay for Standard Deviation of Number of Spikes in a Network Burst, Shafer Lab (AID 2284020);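 also: fitted for decrease in spike-number SD versus DMSO so actives lower it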
In short: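 Spontaneous network activity of primary rat cortical neurons is recorded extracellularly before and after a 40-min compound exposure (0.03-40 uM) at 37 C. The endpoint is the well's percent change in burst spike-number SD.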

[16] = CCTE_Simmons_MITO_basal_resp_rate: CCTE's HepG2 Seahorse XF Respirometric Screening Assay at Basal Respiratory State, Simmons Lab (AID 2284001); conditions: actives raise or lower the signal
In short: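 HepG2 respirometry; 7-pt titration 125 nM–100 uM final; kinetic OCR at 6 min intervals for 72 min; n=3 biological, technical singles; DMSO baseline, gain or loss fit; fenpyroximate (decrease) and 2,4-DNP (increase) controls.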

[17] = CCTE_Simmons_MITO_viability: CellTiter-Glo Viability Assessment for CCTE's HepG2 Seahorse XF Respirometric Screening Assay [post-hoc], Simmons Lab (AID 2284007; active = hit-call score of the fitted dose curve at least 0.9, where 1 is the maximum;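 as to AC50: cells exposed to chemical for 90 min before the ATP read; actives lower ATP signal relative to DMSO baseline meaning reduced viability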)
In short: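 After the Seahorse oxygen-consumption sequence (basal, FCCP, rotenone/antimycin A; 72 min total), HepG2 viability was scored as ATP content by bioluminescence. Chemicals ran at seven concentrations up to 100 uM final for 90 min.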

DIO1 (gene 1733) = experiment: CCTE_GLTED_hDIO1: CCTE's human Deiodinase 1 (DIO1) Inhibition Assay, Great Lakes Toxicology and Ecology Division (GLTED) Lab (AID 2283987; active = hit-call score of the fitted dose curve at least 0.9, where 1 is the maximum;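 also: isolated human DIO1 enzyme in a cell-free setup rather than cells; enzyme activity read as free iodide liberated from substrate via Sandell-Kolthoff colorimetry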)
In short: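 Cell-free human DIO1 enzyme incubated 3 h with test chemical; iodide freed from substrate then measured by Sandell-Kolthoff absorbance. Run in triplicate; loss of signal relative to DMSO taken as inhibition.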

Ratio of Nucleoli Translocation and Cytoplasm, AR (gene 367), sequence (P10275 whole entry, looked up, the tested form may be a part): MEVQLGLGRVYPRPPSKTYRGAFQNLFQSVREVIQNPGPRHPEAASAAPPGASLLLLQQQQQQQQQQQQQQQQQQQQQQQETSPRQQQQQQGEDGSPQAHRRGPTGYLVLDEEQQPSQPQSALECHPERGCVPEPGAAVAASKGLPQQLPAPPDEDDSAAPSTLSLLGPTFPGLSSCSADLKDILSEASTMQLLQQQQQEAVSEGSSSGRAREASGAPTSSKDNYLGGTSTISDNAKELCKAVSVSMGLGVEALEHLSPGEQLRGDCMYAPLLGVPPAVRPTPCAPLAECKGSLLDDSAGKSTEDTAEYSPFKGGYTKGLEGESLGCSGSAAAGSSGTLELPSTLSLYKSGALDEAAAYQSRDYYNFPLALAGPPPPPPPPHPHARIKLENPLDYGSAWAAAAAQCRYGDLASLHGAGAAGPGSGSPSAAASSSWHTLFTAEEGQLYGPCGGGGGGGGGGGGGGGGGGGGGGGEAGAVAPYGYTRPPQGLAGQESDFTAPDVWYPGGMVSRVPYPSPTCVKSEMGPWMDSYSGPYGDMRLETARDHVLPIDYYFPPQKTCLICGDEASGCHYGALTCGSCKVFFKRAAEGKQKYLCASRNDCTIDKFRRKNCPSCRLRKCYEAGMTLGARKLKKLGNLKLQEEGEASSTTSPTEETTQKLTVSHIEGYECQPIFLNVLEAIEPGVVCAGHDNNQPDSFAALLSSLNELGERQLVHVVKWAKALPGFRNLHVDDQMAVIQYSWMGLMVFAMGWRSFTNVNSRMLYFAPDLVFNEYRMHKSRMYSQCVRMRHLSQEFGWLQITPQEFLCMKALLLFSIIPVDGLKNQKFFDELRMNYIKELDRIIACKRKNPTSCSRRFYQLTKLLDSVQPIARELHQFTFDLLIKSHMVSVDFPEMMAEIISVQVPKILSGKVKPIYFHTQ
Nucleoli Translocation, AR (gene 367), sequence (P10275 whole entry, looked up): as the sequence (P10275 whole entry, looked up, the tested form may be a part) above

## O=C1CCCO1
[1]
  outcome: inactive
[2]
  outcome: inactive
[3]
  outcome: inactive
[4]
  outcome: inactive

## Nc1ccc([N+](=O)[O-])cc1
[1]
  outcome: inactive
[5]
  outcome: inactive
[2]
  outcome: inactive
[3]
  outcome: inactive
[4]
  outcome: inactive

## O=[N+]([O-])C(Br)(CO)CO
[1]
  AC50: 31.8 µM (active)
[6]
  outcome: inactive
[7]
  outcome: inactive
[5]
  outcome: inactive
[8]
  AC50: 33.6 µM (active)
[9]
  AC50: 33.9 µM (active)
[2]
  outcome: inactive
[3]
  outcome: inactive
[4]
  outcome: inactive
[10]
  outcome: inactive
[11]
  AC50: 30.4 µM (active)
[12]
  outcome: inactive
[13]
  AC50: 30.2 µM (active)
[14]
  outcome: inactive
[15]
  outcome: inactive

## CC(C)N(Cc1ccccc1)C(=O)C(C)(C)C
[1]
  outcome: inactive
[7]
  outcome: inactive
[5]
  outcome: inactive
[16]
  AC50: 35.6 µM (active)
[17]
  outcome: inactive
[2]
  outcome: inactive
[3]
  outcome: inactive

## CCC(C)c1ccc(O)cc1 (stereo not given)
[16]
  AC50: 44.3 µM (active)
[8]
  AC50: 20 µM (active)
[9]
  AC50: 20 µM (active)
[2]
  outcome: inactive
[3]
  outcome: inactive
[10]
  outcome: inactive
[11]
  outcome: inactive
[12]
  AC50: 30 µM (active)
[13]
  AC50: 29.6 µM (active)
[14]
  outcome: inactive
[15]
  AC50: 30 µM (active)

## Clc1ccc(C(c2ccc(Cl)cc2)C(Cl)(Cl)Cl)cc1
[8]
  outcome: inactive
[9]
  outcome: inactive
[2]
  outcome: inactive
[3]
  outcome: inactive
[4]
  outcome: inactive
[10]
  outcome: inactive
[11]
  outcome: inactive
[12]
  outcome: inactive
[13]
  AC50: 11.4 µM (active)
[14]
  AC50: 5.34 µM (active)
[15]
  outcome: inactive

## CN(C)[C@@H]1C(=O)C(C(N)=O)=C(O)[C@@]2(O)C(=O)C3=C(O)c4c(O)cccc4[C@@](C)(O)[C@H]3C[C@@H]12
DIO1 (gene 1733)
  AC50: 56.9 µM (active)
[2]
  outcome: inactive
[3]
  outcome: inactive
[4]
  outcome: inactive

## O=C(Nc1ccccc1)c1ccccc1I
[1]
  outcome: inactive
[6]
  outcome: inactive
[7]
  outcome: inactive
[5]
  outcome: inactive
[2]
  outcome: inactive
[3]
  outcome: inactive

## COc1cc(C=O)cc2c1[C@H](COC(N)=O)[C@]1(OC(C)=O)ON2C[C@H]2[C@@H]1N2C(C)=O
[16]
  outcome: inactive
[2]
  outcome: inactive
[3]
  outcome: inactive
[4]
  outcome: inactive

## CCCCC(CC)COC(=O)c1ccc(C(=O)OCC(CC)CCCC)c(C(=O)OCC(CC)CCCC)c1 (stereo not given)
[1]
  outcome: inactive
[7]
  outcome: inactive
[5]
  outcome: inactive

## O=P(OCCCl)(OCCCl)OCCCl
[8]
  outcome: inactive
[9]
  outcome: inactive
[2]
  outcome: inactive
[3]
  outcome: inactive
[4]
  outcome: inactive
[10]
  outcome: inactive
[11]
  outcome: inactive
[12]
  outcome: inactive
[13]
  outcome: inactive
[14]
  outcome: inactive
[15]
  outcome: inactive

## CCCCCCCCn1sccc1=O
DIO1 (gene 1733)
  AC50: 54 µM (active)
[16]
  outcome: inactive
[17]
  AC50: 74.4 µM (active)
[8]
  outcome: inactive
[9]
  outcome: inactive
[2]
  outcome: inactive
[3]
  AC50: 45.9 µM (active)
[4]
  AC50: 50 µM (active)
[10]
  outcome: inactive
[11]
  AC50: 6.78 µM (active)
[12]
  outcome: inactive
[13]
  AC50: 8.26 µM (active)
[14]
  outcome: inactive
[15]
  AC50: 7.57 µM (active)
